Sm TGR block: qHTS Assay for the Inhibitors of Schistosoma Mansoni Peroxiredoxins; purified TGR, DTNB reduction, TNB absorbance 405 nm; Potency, µM (doses to about 114 µM), most hits filed as inhibitors; 360,000 compounds, 3% hits; AID 485364, 2010; note: nearly all actives have a fitted effect of over 60% in size
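Kinetic colorimetric format: TGR-catalysed, NADPH-driven DTNB reduction monitored via TNB absorbance. Enzyme dispensed at 20 nM; compound exposure 15 min at room temperature before reaction start.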
SARS PLpro yeast: qHTS of Yeast-based Assay for SARS-CoV PLP; Potency, µM (titrated, usually from 32.9 µM), usual class: activators; S. cerevisiae expressing SARS-CoV PLpro, growth rescue; 330,000 compounds, 0.19% hits; calls by dose curve; note: nearly all actives have a fitted effect of over 55% in size
Pf growth 96h: Primary qHTS for delayed death inhibitors of the malarial parasite plastid, 96 hour incubation. P. falciparum luciferase reporter growth, 96 h. Potency, µM (series often up to 28.7 µM), actives largely listed as inhibitors. 320,000 compounds, 6.9% hits
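Compounds incubated with erythrocytes infected by luciferase-expressing P. falciparum (2% hematocrit, 0.05% parasitemia final) for 96 hours, 37 C in 5% CO2. Growth inhibition scored as decreased luciferase luminescence.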
Pf growth 48h: Primary qHTS for delayed death inhibitors of the malarial parasite plastid, 48 hour incubation; AID 504832, 2011; P. falciparum luciferase growth in erythrocytes, 48 h; Potency, µM (series often up to 28.7 µM), actives largely listed as inhibitors; 310,000 compounds, 5.9% hits
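Erythrocytes infected with P. falciparum carrying an integrated firefly luciferase reporter (2% hematocrit, 0.1% parasitemia final) were exposed to compounds in RPMI 1640 with 0.5% Albumax at 37 C, 5% CO2. Growth inhibition was scored as reduced luminescence.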
HCV inhibitor: qHTS Assay for Inhibitors of Hepatitis C Virus (HCV). Huh7.5.1 HCVcc-Cre infection, luciferase reporter, 44 h. Potency, µM (titrated, usually from 41.8 µM), hits mostly inhibitors. 340,000 compounds, 3.4% hits. AID 651820, 2012
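1,000 cells/well; 4 h culture; + compound; + HCVcc-Cre (~0.5 moi); 44 h; luciferase substrate, RT 15 min; read 15 sec.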
HCMV antiviral: qHTS Assay for inhibitors of the human cytomegalovirus (HCMV) | HFF cells, HCMV-luciferase reporter, 72 h; stronger effect = lower value | activity change, negative = inhibition, % at 57.5 µM | 410,000 compounds, 4.5% hits; in the data active = activity change below about -60%; inconclusive = no clear call, values can overlap the other calls; inactive = above about -39%
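Luciferase read-out from HCMV-luciferase-infected HFFs (MOI 1 PFU/cell) 72 h post infection at 37C; compounds added after 16 h cell attachment; activity normalized between buffer-only basal and Salinomycin (10uM) inhibitor controls.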
HCV inh confirm: qHTS Assay for Inhibitors of Hepatitis C Virus (HCV): Confirmation Assay for Cherry-picked Compounds; shares compounds with HCV inhibitor; HCVcc-Cre infectious virus cell assay, luciferase, inhibition; Potency, µM (titrated, usually from 41.8 µM), most hits filed as inhibitors; 640 compounds, 78% hits; note: nearly all actives have a fitted effect of over 80% in size
HCV cytotox: qHTS Assay for Inhibitors of Hepatitis C Virus (HCV): Cytotoxicity Counterscreen for Cherry-picked Compounds. HCV host cell line cytotoxicity counterscreen. 640 compounds, 22% hits. shares compounds with HCV inhibitor. AID 720576, 2013. Potency, µM (highest dose often 41.8 µM), hits mostly inhibitors;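 note: 44 h compound exposure; nearly all actives have a fitted effect of over 55% in size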
Each line names hits and unclear results; the compound was inactive in the other large screens (follow-up assays come after a bar, where shown); ! = a repeat was not active. An excerpt weighted towards active compounds, which were near 15% of everything screened. Unless noted, calls come from the whole dose curve; as a rule, active = well fitted curve in the direction sought with a large enough effect; inconclusive = small, poorly fitted or top-dose-only effect, or another doubt; inactive = no such curve, though single readings can be large; an effect the other way counts as inactive or inconclusive.

C[C@H]1C[C@@H]2[C@H]([C@@H](O)C[C@@]3(C)[C@H]2CC[C@]3(O)C(=O)CO)[C@@]2(C)C=CC(=O)C=C12	Pf growth 96h inconclusive, HCV inhibitor 5.6µM! | HCV inh confirm inactive | HCV cytotox inactive
CSc1ccc(NC(=O)Nc2cccn(Cc3ccccc3F)c2=O)cc1	HCV inhibitor 3.5µM, HCMV antiviral -81 | HCV inh confirm 8.9µM | HCV cytotox inactive
COc1cc2c(cc1NC(=O)COC(=O)CNS(=O)(=O)c1ccc(C)cc1)oc1ccccc12	HCV inhibitor inconclusive | HCV inh confirm 7.9µM | HCV cytotox inactive
Cc1cc(Nc2ccccc2C)c2cccc(C)c2n1	none (no result: SARS PLpro yeast, Pf growth 96h, Pf growth 48h, HCV inhibitor)
CNc1nc2cnc(Nc3cccc(F)c3)cc2n1CCOC	none (no result: Sm TGR block, SARS PLpro yeast, Pf growth 96h, Pf growth 48h, HCV inhibitor)
CCC(=O)Nc1ccc2c(c1)nc1n2CCN(CCOC)C1	Sm TGR block inconclusive
COc1ccc(S(=O)(=O)N[C@@H](C)C(=O)OCC(=O)Nc2cc3oc4ccccc4c3cc2OC)cc1	HCV inhibitor 6.3µM | HCV inh confirm 22µM | HCV cytotox inactive
COc1cc2c(cc1NC(=O)COC(=O)[C@@H](NS(=O)(=O)c1cccc(Cl)c1)C(C)C)oc1ccccc12	HCV inhibitor inconclusive | HCV inh confirm 13µM | HCV cytotox inactive
N#C/C(=C\Nc1ccc2cn[nH]c2c1)c1nc(-c2ccccc2)cs1	Pf growth 96h inconclusive, Pf growth 48h inconclusive, HCV inhibitor 0.89µM | HCV inh confirm 3.1µM | HCV cytotox inactive
COCCN(C(=O)COC(=O)c1cc2c(s1)CCC2)c1c(N)n(Cc2ccccc2)c(=O)[nH]c1=O	Pf growth 96h inconclusive, Pf growth 48h inconclusive, HCV inhibitor inconclusive | HCV inh confirm inactive | HCV cytotox inactive
CC(C)Cn1c(N)c(C(=O)CSc2ccccc2)c(=O)n(C)c1=O	HCV inhibitor inconclusive | HCV inh confirm 7.9µM | HCV cytotox inconclusive
COc1ccccc1Cc1c(-c2ccc(C#N)cc2)nc2c3ccccc3ccn12	none (no result: Sm TGR block, SARS PLpro yeast, Pf growth 96h, Pf growth 48h, HCV inhibitor)
CC(C)(CNC(=O)c1ccc(S(=O)(=O)Nc2ccccc2F)cc1)N1CCOCC1	HCV inhibitor inconclusive
CN1CCN(CC#CCn2c3ccccc3c3ccccc32)CC1	Pf growth 48h inconclusive, HCV inhibitor 4µM | HCV inh confirm 7µM | HCV cytotox inactive
O=C(NCCCc1ccccc1)c1cccc(NC(=O)C2CCC2)c1	HCV inhibitor inconclusive (no result: Sm TGR block, SARS PLpro yeast, Pf growth 96h, Pf growth 48h)
O=C(NC(=S)NCCC1=CCCCC1)c1ccccc1Br	Pf growth 96h inconclusive, Pf growth 48h inconclusive
C=CCOc1cccn2c(N(C=O)Cc3ccc(OC)cc3)c(CC)nc12	none (no result: Sm TGR block, SARS PLpro yeast, Pf growth 96h, Pf growth 48h, HCV inhibitor)
Cc1cc(C)cc(NC(=O)C2CCN(S(=O)(=O)c3ccc4c(c3)NC(=O)C(C)S4)CC2)c1 (configuration not stated)	Pf growth 96h inconclusive, Pf growth 48h inconclusive, HCMV antiviral inconclusive
COc1ccc(S(=O)(=O)N2CCN(C(=O)c3cc(C4CC4)nn3-c3ccccc3)CC2)cc1OC	HCV inhibitor inconclusive (no result: Sm TGR block, Pf growth 96h, Pf growth 48h)
CN1C(=O)c2ccccc2Sc2ccc(NC(=O)c3ccccc3F)cc21	none (no result: SARS PLpro yeast, Pf growth 96h, Pf growth 48h, HCV inhibitor)
CCCCCn1c(=O)c(C(=O)NCc2ccco2)c(O)c2ccccc21	Pf growth 96h inconclusive, Pf growth 48h inconclusive, HCV inhibitor inconclusive | HCV inh confirm 25µM | HCV cytotox inconclusive
Cc1cc(C)c(CN2CCN(C(=O)Cn3cnc4c(OCc5ccccc5)ncnc43)CC2)c(C)c1	HCV inhibitor 0.56µM, HCMV antiviral -64 (no result: Sm TGR block, Pf growth 96h, Pf growth 48h) | HCV inh confirm 2.5µM | HCV cytotox 5.6µM

High-throughput results (PubChem BioAssay)
